Data taken from ChEMBL document CHEMBL1157539, “Thousands of chemical starting points for antimalarial lead identification” (Nature, 2010).

What was measured:
Format in all cases: functional
Plasmodium falciparum [1] = assay: GSK_TCMDC: Inhibition of Plasmodium falciparum 3D7 in whole red blood cells, using parasite LDH activity as an index of growth. Test compounds present at 2uM
Plasmodium falciparum [2] = assay: GSK_TCMDC: Inhibition of Plasmodium falciparum Dd2 in whole red blood cells, using parasite LDH activity as an index of growth. Test compounds present at 2uM
HepG2 = assay: GSK_TCMDC: Percent inhibition of human HepG2 cell line. Test compounds present at 10uM.

| SMILES | Inhibition (Plasmodium falciparum [1]) | Inhibition (Plasmodium falciparum [2]) | Inhibition (HepG2) |
| --- | --- | --- | --- |
| CNc1nc(N/N=C/c2cc([N+](=O)[O-])c(Cl)cc2Cl)nc(Nc2cccc(C(F)(F)F)c2)n1 | 100% | 97% | 13% |
| CCN(CC)CCCC(C)Nc1c(-c2ccc(OC)cc2)cnc2ccccc12 (stereo not given) | 93% | 38% | 3% |
| COc1ccc(CCn2c(=N)c(C(=O)NCc3cccnc3)cc3c(=O)n4cccc(C)c4nc32)cc1 | 92% | 12% | 5% |
| C=CCn1c(Sc2ccc(C#N)c([N+](=O)[O-])c2)nnc1-c1cc(OC)cc(OC)c1 | 96% | 84% | 12% |
| CC(=O)c1ccc(N2CCN(CCC3(c4ccc(Cl)c(Cl)c4)COCN(C(=O)c4ccccc4)C3)CC2)cc1 (stereo not given) | 88% | 95% | 12% |
| O=C(NCCCCCN1CCCN(C(=O)Nc2ccc(F)c(C(F)(F)F)c2)CC1)C1CC1c1ccc(Cl)c(Cl)c1 (stereo not given) | 90% | 1% | 61% |
| CC1(C)OC[C@]2(C)[C@@H](CC[C@]3(C)C4=CC(=O)CCC4CC[C@@H]23)O1 (stereo not given in full) | 97% | 95% | 0% |
| C[C@@]12C[C@@H](Nc3nc(NCCc4ccc(O)cc4)nc(N4CCNCC4)n3)C[C@@H](C1)c1cccc(Cl)c1O2.O=C(O)C(F)(F)F | 100% | 47% | 92% |
| CCCCCCCCNCC(O)c1cc(-c2ccc(Cl)cc2)nc2cc(C)ccc12 (stereo not given) | 99% | 99% | 0% |
| Cc1cc(NC(=O)c2cc(Br)ccc2Cl)n(-c2nc(C)c(C)c(=O)[nH]2)n1 | 91% | 83% | 54% |
| FC(F)(F)c1ccc2[nH]c(-c3ccc(-c4ccc(CNCc5cnn(-c6ccccc6)n5)cc4)cc3)nc2c1.O=C(O)C(F)(F)F | 100% | 76% | 35% |
| Oc1cc(NCc2ccccc2NCc2ccc(Cl)c(Cl)c2)nc2ccccc12 | 93% | 98% | 10% |
| CC(C)NCc1ccc(-c2ccc(-c3nc4cc(C(F)(F)F)ccc4[nH]3)s2)cc1.O=C(O)C(F)(F)F | 100% | 94% | 30% |
| Cn1c(Nc2cc(C(C)(C)C)on2)nc2cc(Nc3ccnc(Nc4cccc(CS(C)(=O)=O)c4)n3)ccc21 | 99% | 94% | 63% |
| CCOC(=O)c1cc(C(=O)OC)c2ccccn12 | 97% | 2% | 44% |
| Cc1nc2nc(N)nc(N)c2c(C)c1Cc1c(Cl)cccc1Cl.Cl | 94% | 5% | 7% |
| Cl.N=C(N)NN=Cc1cc([N+](=O)[O-])ccc1Sc1ccccc1CO | 84% | 0% | 25% |
| O=C(Cn1c(CCc2cccc(F)c2F)nc(=O)c2ccccc21)N(CCN1CCCC1)Cc1ccc(-c2ccc(C(F)(F)F)cc2)cc1.O=C(O)C(O)C(O)C(=O)O | 100% | 37% | 63% |
| Cc1cccc2nc(-c3ccc(-c4ccc(CNCCCN5CCCC5=O)cc4)cc3)[nH]c12.O=C(O)C(F)(F)F | 100% | 47% | 7% |
| Br.CC1(C)NC(N)=NC(=N)N1OCC1CCCCC1 | 94% | 97% | 67% |
| CCCc1cc(C(=O)N[C@@H](Cc2ccccc2)[C@H](O)CNC2CCOCC2)c(F)c(N2CCCCS2(=O)=O)c1 | 97% | 97% | 0% |
| COc1cc(C(=O)Nc2cccc(-c3nc4ccccc4[nH]3)c2)cc(OC)c1OC | 99% | 41% | 25% |
| O=C(NCc1ccc(Cl)c(Cl)c1)c1ccc(C2CCCN(Cc3ccc4[nH]cnc4c3)C2)cc1 (stereo not given) | 100% | 83% | 9% |
| Fc1ccc(-c2cncc(-c3ccc(F)cc3)n2)cc1 | 99% | 94% | 7% |
| COc1ccc2nc(-c3ccc(C(=O)NCCCN4CCN(c5cc(Cl)ccc5OC)CC4)cc3)[nH]c2c1 | 97% | 53% | 0% |
| Cc1[nH]c(C)c(C(F)(F)F)c(=O)c1-c1ccc(Oc2ccc(OC(F)(F)F)cc2)cc1 | 97% | 96% | 0% |
| CC(C)(C)NC(=O)C(c1ccc(F)cc1)N(C(=O)c1ccc(CN2CCOCC2)o1)c1ccc(C2CCCCC2)cc1 (stereo not given) | 87% | 68% | 0% |
| O=C(Nc1ccc(Cn2nc(Cl)c(N3CCCNCC3)cc2=O)cc1)c1ccc(-c2ccccc2)cc1.O=C(O)C(F)(F)F | 87% | 35% | 93% |
| Nc1nc(N)c2cc(C#Cc3ccc(-c4ccccc4)cc3)ccc2n1 | 94% | 3% | 20% |
| CCN(CC)CCN(Cc1ccc(-c2ccc(C(F)(F)F)s2)cc1)C(=O)Cn1c(CCc2cccc(F)c2F)nc(=O)c2ccccc21.O=C(O)C(O)C(O)C(=O)O | 94% | 31% | 43% |
